From the supplement of paper PMC7411054

How the values were obtained:
Assay in all cases: phenotypically active (imaging signature differs from DMSO and reproducible) at any of 0.3-9 uM (binary (1 = active, 0 = inactive)); higher = active
Conditions in all cases: treatment time: 24 h
A549-ACTB-RAB5A = test system: A549-ACTB-RAB5A
Procedure, shortened: (§1)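 Each of fifteen gene-edited A549, HepG2 and WPMY1 reporter lines, marked with BFP for segmentation and GFP and RFP/FusionRed, was treated in four wells at 0.3, 1, 3 or 9 µM for 24 h prior to live imaging. Normalisation of per-well live-cell features used solvent control wells. Deviation needed ≥3 of 4 wells beyond the 95th percentile of control Euclidean distances, and reproducibility needed a median replicate Pearson correlation above the 95th percentile of non-replicates. Both were required for phenotypic activity.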

A549-CANX-COX4 = test system: A549-CANX-COX4
Procedure, shortened: as §1

A549-GM130-SQSTM1 = test system: A549-GM130-SQSTM1
Procedure, shortened: as §1

A549-TP53BP1-CLTA = test system: A549-TP53BP1-CLTA
Procedure, shortened: as §1

A549-TUBA1B-RELA = test system: A549-TUBA1B-RELA
Procedure, shortened: as §1

HepG2-ACTB-RAB5A = test system: HepG2-ACTB-RAB5A
Procedure, shortened: as §1

HepG2-CANX-COX4 = test system: HepG2-CANX-COX4
Procedure, shortened: as §1

HepG2-GM130-SQSTM1 = test system: HepG2-GM130-SQSTM1
Procedure, shortened: as §1

HepG2-TP53BP1-CLTA = test system: HepG2-TP53BP1-CLTA
Procedure, shortened: as §1

HepG2-TUBA1B-RELA = test system: HepG2-TUBA1B-RELA
Procedure, shortened: as §1

WPMY1-ACTB-RAB5A = test system: WPMY1-ACTB-RAB5A
Procedure, shortened: as §1

WPMY1-CANX-COX4 = test system: WPMY1-CANX-COX4
Procedure, shortened: as §1

WPMY1-GM130-SQSTM1 = test system: WPMY1-GM130-SQSTM1
Procedure, shortened: as §1

WPMY1-TP53BP1-CLTA = test system: WPMY1-TP53BP1-CLTA
Procedure, shortened: as §1

WPMY1-TUBA1B-RELA = test system: WPMY1-TUBA1B-RELA
Procedure, shortened: as §1

Measured: phenotypically active

CN1C(=O)OC(C)(C)C1=O [trimethadione]
inactive: A549-ACTB-RAB5A 0 | A549-CANX-COX4 0 | A549-GM130-SQSTM1 0 | A549-TP53BP1-CLTA 0 | A549-TUBA1B-RELA 0 | HepG2-ACTB-RAB5A 0 | HepG2-CANX-COX4 0 | HepG2-GM130-SQSTM1 0 | HepG2-TP53BP1-CLTA 0 | HepG2-TUBA1B-RELA 0 | WPMY1-ACTB-RAB5A 0 | WPMY1-CANX-COX4 0 | WPMY1-GM130-SQSTM1 0 | WPMY1-TP53BP1-CLTA 0 | WPMY1-TUBA1B-RELA 0

NC1=NCC2c3ccccc3Cc3ccccc3N12 (stereo not given) [epinastine]
inactive: A549-ACTB-RAB5A 0 | A549-CANX-COX4 0 | A549-GM130-SQSTM1 0 | A549-TP53BP1-CLTA 0 | A549-TUBA1B-RELA 0 | HepG2-ACTB-RAB5A 0 | HepG2-CANX-COX4 0 | HepG2-GM130-SQSTM1 0 | HepG2-TP53BP1-CLTA 0 | HepG2-TUBA1B-RELA 0 | WPMY1-ACTB-RAB5A 0 | WPMY1-CANX-COX4 0 | WPMY1-GM130-SQSTM1 0 | WPMY1-TP53BP1-CLTA 0 | WPMY1-TUBA1B-RELA 0

CCOC(=O)[C@H](CCc1ccccc1)N[C@H]1CCc2ccccc2N(CC(=O)O)C1=O [benazepril]
inactive: A549-ACTB-RAB5A 0 | A549-CANX-COX4 0 | A549-GM130-SQSTM1 0 | A549-TP53BP1-CLTA 0 | A549-TUBA1B-RELA 0 | HepG2-ACTB-RAB5A 0 | HepG2-CANX-COX4 0 | HepG2-GM130-SQSTM1 0 | HepG2-TP53BP1-CLTA 0 | HepG2-TUBA1B-RELA 0 | WPMY1-ACTB-RAB5A 0 | WPMY1-CANX-COX4 0 | WPMY1-GM130-SQSTM1 0 | WPMY1-TP53BP1-CLTA 0 | WPMY1-TUBA1B-RELA 0

CCC1(c2ccccc2)C(=O)NCNC1=O [primidone]
inactive: A549-ACTB-RAB5A 0 | A549-CANX-COX4 0 | A549-GM130-SQSTM1 0 | A549-TP53BP1-CLTA 0 | A549-TUBA1B-RELA 0 | HepG2-ACTB-RAB5A 0 | HepG2-CANX-COX4 0 | HepG2-GM130-SQSTM1 0 | HepG2-TP53BP1-CLTA 0 | HepG2-TUBA1B-RELA 0 | WPMY1-ACTB-RAB5A 0 | WPMY1-CANX-COX4 0 | WPMY1-GM130-SQSTM1 0 | WPMY1-TP53BP1-CLTA 0 | WPMY1-TUBA1B-RELA 0

CC1=C(CC(=O)O)c2cc(F)ccc2/C1=C\c1ccc(S(C)=O)cc1 (stereo not given) [sulindac]
inactive: A549-ACTB-RAB5A 0 | A549-CANX-COX4 0 | A549-GM130-SQSTM1 0 | A549-TP53BP1-CLTA 0 | A549-TUBA1B-RELA 0 | HepG2-ACTB-RAB5A 0 | HepG2-CANX-COX4 0 | HepG2-GM130-SQSTM1 0 | HepG2-TP53BP1-CLTA 0 | HepG2-TUBA1B-RELA 0 | WPMY1-ACTB-RAB5A 0 | WPMY1-CANX-COX4 0 | WPMY1-GM130-SQSTM1 0 | WPMY1-TP53BP1-CLTA 0 | WPMY1-TUBA1B-RELA 0

Nc1ncnc2c1c(-c1ccc(Cl)cc1)nn2-c1cccc(-c2cnnn2Cc2cccc(-c3ccccc3)c2)c1
inactive: A549-ACTB-RAB5A 0 | A549-CANX-COX4 0 | A549-GM130-SQSTM1 0 | A549-TP53BP1-CLTA 0 | A549-TUBA1B-RELA 0 | HepG2-ACTB-RAB5A 0 | HepG2-CANX-COX4 0 | HepG2-GM130-SQSTM1 0 | HepG2-TP53BP1-CLTA 0 | HepG2-TUBA1B-RELA 0 | WPMY1-ACTB-RAB5A 0 | WPMY1-CANX-COX4 0 | WPMY1-GM130-SQSTM1 0 | WPMY1-TP53BP1-CLTA 0 | WPMY1-TUBA1B-RELA 0

Cc1c(OCC(F)(F)F)ccnc1CS(=O)c1nc2ccccc2[nH]1 (stereo not given) [lansoprazole]
inactive: A549-ACTB-RAB5A 0 | A549-CANX-COX4 0 | A549-GM130-SQSTM1 0 | A549-TP53BP1-CLTA 0 | A549-TUBA1B-RELA 0 | HepG2-ACTB-RAB5A 0 | HepG2-CANX-COX4 0 | HepG2-GM130-SQSTM1 0 | HepG2-TP53BP1-CLTA 0 | HepG2-TUBA1B-RELA 0 | WPMY1-ACTB-RAB5A 0 | WPMY1-CANX-COX4 0 | WPMY1-GM130-SQSTM1 0 | WPMY1-TP53BP1-CLTA 0 | WPMY1-TUBA1B-RELA 0

Cc1ccc([N+](=O)[O-])cc1S(=O)(=O)N(C)C
inactive: A549-ACTB-RAB5A 0 | A549-CANX-COX4 0 | A549-GM130-SQSTM1 0 | A549-TP53BP1-CLTA 0 | A549-TUBA1B-RELA 0 | HepG2-ACTB-RAB5A 0 | HepG2-CANX-COX4 0 | HepG2-GM130-SQSTM1 0 | HepG2-TP53BP1-CLTA 0 | HepG2-TUBA1B-RELA 0 | WPMY1-ACTB-RAB5A 0 | WPMY1-CANX-COX4 0 | WPMY1-GM130-SQSTM1 0 | WPMY1-TP53BP1-CLTA 0 | WPMY1-TUBA1B-RELA 0

Cc1ccc(-c2c(-c3nn(C)c4ncnc(N5CC[C@H](N6CCCCC6)C5)c34)cnn2C)cc1
inactive: A549-ACTB-RAB5A 0 | A549-CANX-COX4 0 | A549-GM130-SQSTM1 0 | A549-TP53BP1-CLTA 0 | A549-TUBA1B-RELA 0 | HepG2-ACTB-RAB5A 0 | HepG2-CANX-COX4 0 | HepG2-GM130-SQSTM1 0 | HepG2-TP53BP1-CLTA 0 | HepG2-TUBA1B-RELA 0 | WPMY1-ACTB-RAB5A 0 | WPMY1-CANX-COX4 0 | WPMY1-GM130-SQSTM1 0 | WPMY1-TP53BP1-CLTA 0 | WPMY1-TUBA1B-RELA 0

O=C(O)CCN(O)C(=O)CCCCCCCCC1CC1
inactive: A549-ACTB-RAB5A 0 | A549-CANX-COX4 0 | A549-GM130-SQSTM1 0 | A549-TP53BP1-CLTA 0 | A549-TUBA1B-RELA 0 | HepG2-ACTB-RAB5A 0 | HepG2-CANX-COX4 0 | HepG2-GM130-SQSTM1 0 | HepG2-TP53BP1-CLTA 0 | HepG2-TUBA1B-RELA 0 | WPMY1-ACTB-RAB5A 0 | WPMY1-CANX-COX4 0 | WPMY1-GM130-SQSTM1 0 | WPMY1-TP53BP1-CLTA 0 | WPMY1-TUBA1B-RELA 0

CCC(CC)(NC(=O)C(C)C)C(=O)N[C@@H](CCCNC(=N)N)C(=O)NC1(C(=O)NC(c2ccc(F)cc2)c2ccc(F)cc2)CCCC1
inactive: A549-ACTB-RAB5A 0 | A549-CANX-COX4 0 | A549-GM130-SQSTM1 0 | A549-TP53BP1-CLTA 0 | A549-TUBA1B-RELA 0 | HepG2-ACTB-RAB5A 0 | HepG2-CANX-COX4 0 | HepG2-GM130-SQSTM1 0 | HepG2-TP53BP1-CLTA 0 | HepG2-TUBA1B-RELA 0 | WPMY1-ACTB-RAB5A 0 | WPMY1-CANX-COX4 0 | WPMY1-GM130-SQSTM1 0 | WPMY1-TP53BP1-CLTA 0 | WPMY1-TUBA1B-RELA 0

O=C1NC(=O)/C(=C\c2cccc(C(F)(F)F)c2)S1
inactive: A549-ACTB-RAB5A 0 | A549-CANX-COX4 0 | A549-GM130-SQSTM1 0 | A549-TP53BP1-CLTA 0 | A549-TUBA1B-RELA 0 | HepG2-ACTB-RAB5A 0 | HepG2-CANX-COX4 0 | HepG2-GM130-SQSTM1 0 | HepG2-TP53BP1-CLTA 0 | HepG2-TUBA1B-RELA 0 | WPMY1-ACTB-RAB5A 0 | WPMY1-CANX-COX4 0 | WPMY1-GM130-SQSTM1 0 | WPMY1-TP53BP1-CLTA 0 | WPMY1-TUBA1B-RELA 0
